Records with an inconclusive call do not appear. Active and inactive are the calls of the source. Calls come from the whole dose curve; as a rule, active = well fitted curve in the direction sought with a large enough effect; inconclusive = small, poorly fitted or top-dose-only effect, or another doubt; inactive = no such curve, though single readings can be large; an effect the other way counts as inactive or inconclusive.
experiment: qHTS for Inhibitors of Plasmodium falciparum (DD2) proliferation (AID 504314);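 note: parasite DNA measured by SYBR Green fluorescence after red cell lysis; plate controls were DMSO vehicle for no effect and artemisinin wells for full effect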; details: P. falciparum Dd2 in erythrocytes, SYBR Green growth, 72 h; series mostly up to 6.11 µM; activity, negative = inhibition: at the top concentration
In short: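 Quantitative HTS growth inhibition: SYBR Green I binding to parasite DNA after 72 h drug exposure of infected erythrocytes (0.3% parasitemia, 2.5% hematocrit). Signals normalized per plate to inhibitor and vehicle wells.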

activity, negative = inhibition, inactive:
COc1ccc2c(c1)[C@H](C=Cc1ccccc1)[C@@H]([C@H](O)CO)O2 -10.8%, CC=CC(=O)C[C@H]1CC[C@@H](C)[C@@H](CCO)O1 -8.55%, CC(CCN1CCCCc2nc(C)c(C)cc21)=NO[C@H](C)c1cn([C@H](CO)Cc2ccccc2)nn1 -8.42%, CC1(C)OCC([C@H](O)C2=CCCCC2=O)CO1 -9.79%, C=CC[C@@]1(c2ccc(OC)cc2)Oc2ccccc2C2=NCCN=C21 -6.6%, C[C@H]1[C@@H](C(=O)N2CCCC2)CC(=O)C(=NOCc2ccccc2)C[C@H]1c1ccccc1 -5.83%, CCC12C=C(C=Cc3ccccc3)C(CC)(C1)C(c1ccccc1)CC2=O (stereo not drawn) -2.18%, C[C@H](NC(=O)N1CCc2nc(-c3ccccc3)c3c(c2C1)CO[C@@H](C)C3)c1ccccc1 3.91% [at 1.12 µM], COC(=O)C(=Cc1cc(Br)c(OC)c(Br)c1)C(=O)OC -3.7%, COC(=O)CC=C[C@@H](C)[C@@H](C=NOC[C@@H](O)COCc1ccco1)NS(=O)(=O)c1ccc(C)cc1 -9.91%, COC1=C[C@H](C(=O)NC2CCN(Cc3ccccc3)CC2)[C@@]2(C)Cc3ccccc3[C@@H]2CC1=O -11.5%, CC(C)OC(=O)[C@H](C)NC(=O)N1CCc2nc(-c3ccccc3)c3c(c2C1)CO[C@@H](C)C3 -7.45%, C=CCN1C(=O)CC[C@@]23C1=NC(C(=O)OC)=C(C(=O)OC)[C@@H]2N(CC#CC)c1ccccc13 -12%, COc1ccc(C=CNC(=O)c2ccc(OC)cc2)cc1 -5.91%, COC(=O)C1=C(C)N(Cc2ccco2)C(=O)NC1c1ccc(Br)cc1 (stereo not drawn) -9.91%, COc1ccc2c(c1)O[C@@H](c1cccc(C(F)(F)F)c1)[C@H](OC(=O)NC1CCCC1)C2=O -2.34%, C[C@@H]1CC[C@H]2C(=O)N(Cc3ccc(Cl)cc3)C[C@@H](O)CN2[C@@H]1c1cccc(Br)c1 -11.4%, COC1=C[C@H](C(=O)N2CCCC2)[C@H](C)[C@@H](c2ccccc2)CC1=O -14.1%, COc1cc(CCN2C(=O)NC(c3ccccc3)C(C(C)=O)=C2C)cc(OC)c1OC (stereo not drawn) -7.44%, CC(CCC(=O)OC[C@H]1O[C@H](C#Cc2ccccc2)C=C[C@H]1Oc1ccc(C)cc1)=NO[C@H](C)c1cn([C@H](CO)Cc2ccccc2)nn1 -3.35%, C#CC1(O)C2C=C(OC)C(=O)C1C(c1ccccc1)C2C (stereo not drawn) -9.71%, C=CCN1c2ccccc2[C@]23CCC(=O)N(CCCOC(C)C)C2=NC(C(=O)OC)=C(C(=O)OC)[C@H]13 -9.2%, Cc1cc2c(c(=O)o1)[C@H]1O[C@](c3ccsc3)(Cc3c1ccc1ccccc31)O2 -11.6%, CC1(OC(=O)CCc2ccccc2)C(=O)C=C2C=C(c3ccc(C#N)cc3)N(CC3CC3)C=C2C1=O (stereo not drawn) -3.92% [at 1.12 µM], COC(=O)C1=C(C(=O)OC)[C@@H]2N(CC=C(C)C)c3ccccc3[C@@]23CCC(=O)N(CCc2ccccn2)C3=N1 -13.7%, COc1cc2c(cc1OC)[C@@]1(c3ccccc3)CCCC[C@H]1[C@@H]2NC(=O)C(F)(F)F -12.6%, C[C@H](NC(=O)N1CCc2nc(COc3ccccc3)c3c(c2C1)CO[C@@H](C)C3)c1ccccc1 -0.0576% [at 1.12 µM], Cc1ccc2[nH]c3nc(CCCn4ccnc4-c4ccccc4)nnc3c2c1 -9.19%, COc1ccc(O[C@H]2C=C[C@@H](c3ccccc3)O[C@H]2COC(=O)CCC(C)=NOC[C@@H](O)COCc2ccco2)cc1 -12.7%, CCCCC1=CC2=CC(=O)C(C)(O)C(=O)C2=CO1 (stereo not drawn) -5.53%, C[C@@H]1CC[C@H]2C(=O)N(Cc3cccc([N+](=O)[O-])c3)C[C@H](O)CN2[C@@H]1c1cccc(Br)c1 -10.9%, COCC1=C(C(=O)OC)C(c2ccccc2)N(C(C)=O)C(=O)N1 (stereo not drawn) 0.0973%, COc1ccc2c(c1)C(=O)[C@@H](OC(=O)NCCc1ccc(OC)c(OC)c1)[C@H](c1ccc(OC)c(Br)c1)O2 -5.73%, COc1ccc(N2C=C3C(=O)C(C)(OC(=O)C4CCCC4)C(=O)C=C3C=C2c2ccsc2)cc1 (stereo not drawn) -0.73% [at 1.12 µM], CC(CCN1CCCc2nc(C)c(C)cc21)=NOC[C@@H](O)[C@H]1O[C@@H]2OC(C)(C)O[C@H]2[C@@H]1O 6.78%, C=CCOC(=O)N[C@H](c1ccc(-c2ccccc2)cc1)[C@H](C)C=CCC(=O)OC -1.88%, CCN1C(=O)N(S(=O)(=O)c2ccc(C)cc2)C(c2ccccc2)C(C(=O)OC)=C1C (stereo not drawn) -9.94%

Potency, inactive:
COc1ccc(-c2nc3c(c4c2C[C@H](c2ccccc2)OC4)CN(C(=O)C2CC2)CC3)c(C)c1, COC(=O)CC1c2ccccc2C(Cc2ccc3c(c2)OCO3)=C(C)N1C(=O)OC (stereo not drawn)

experiment: qHTS for Inhibitors of Plasmodium falciparum (GB4) proliferation (AID 504315);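 note: 0% = DMSO vehicle and -100% = 0.29 µM artemisinin control; nearly all actives have a fitted effect of over 50% in size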; details: P. falciparum GB4 in erythrocytes, SYBR Green DNA, 72 h; series mostly up to 6.7 µM; activity change, negative = inhibition: at the top concentration
In short: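 Erythrocytes infected with P. falciparum line (0.3% parasitemia, 2.5% hematocrit final) incubated with compounds 72 h at 37 °C, 5% CO2; SYBR Green lysis buffer added, fluorescence read next day. Normalized to 0.29 uM artemisinin and DMSO.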

Activity change, negative = inhibition, inactive:
COc1ccc2c(c1)[C@H](C=Cc1ccccc1)[C@@H]([C@H](O)CO)O2 -12.7%, CC=CC(=O)C[C@H]1CC[C@@H](C)[C@@H](CCO)O1 -7.25%, CC(CCN1CCCCc2nc(C)c(C)cc21)=NO[C@H](C)c1cn([C@H](CO)Cc2ccccc2)nn1 -8.93%, CC1(C)OCC([C@H](O)C2=CCCCC2=O)CO1 -12.3%, C=CC[C@@]1(c2ccc(OC)cc2)Oc2ccccc2C2=NCCN=C21 -11%, C[C@H]1[C@@H](C(=O)N2CCCC2)CC(=O)C(=NOCc2ccccc2)C[C@H]1c1ccccc1 -4.07%, CCC12C=C(C=Cc3ccccc3)C(CC)(C1)C(c1ccccc1)CC2=O (stereo not drawn) -2.87%, COC(=O)C(=Cc1cc(Br)c(OC)c(Br)c1)C(=O)OC 5.83%, COC(=O)CC=C[C@@H](C)[C@@H](C=NOC[C@@H](O)COCc1ccco1)NS(=O)(=O)c1ccc(C)cc1 -4.91%, COC1=C[C@H](C(=O)NC2CCN(Cc3ccccc3)CC2)[C@@]2(C)Cc3ccccc3[C@@H]2CC1=O -11.5%, CC(C)OC(=O)[C@H](C)NC(=O)N1CCc2nc(-c3ccccc3)c3c(c2C1)CO[C@@H](C)C3 -3.27%, C=CCN1C(=O)CC[C@@]23C1=NC(C(=O)OC)=C(C(=O)OC)[C@@H]2N(CC#CC)c1ccccc13 -5.71%, COc1ccc(C=CNC(=O)c2ccc(OC)cc2)cc1 0.508%, COC(=O)C1=C(C)N(Cc2ccco2)C(=O)NC1c1ccc(Br)cc1 (stereo not drawn) 8.81%, COc1ccc2c(c1)O[C@@H](c1cccc(C(F)(F)F)c1)[C@H](OC(=O)NC1CCCC1)C2=O 3.88%, C[C@@H]1CC[C@H]2C(=O)N(Cc3ccc(Cl)cc3)C[C@@H](O)CN2[C@@H]1c1cccc(Br)c1 -2.68%, COC1=C[C@H](C(=O)N2CCCC2)[C@H](C)[C@@H](c2ccccc2)CC1=O -14.2%, COc1cc(CCN2C(=O)NC(c3ccccc3)C(C(C)=O)=C2C)cc(OC)c1OC (stereo not drawn) -7.68%, CC(CCC(=O)OC[C@H]1O[C@H](C#Cc2ccccc2)C=C[C@H]1Oc1ccc(C)cc1)=NO[C@H](C)c1cn([C@H](CO)Cc2ccccc2)nn1 -8.88%, C#CC1(O)C2C=C(OC)C(=O)C1C(c1ccccc1)C2C (stereo not drawn) -1.48%, C=CCN1c2ccccc2[C@]23CCC(=O)N(CCCOC(C)C)C2=NC(C(=O)OC)=C(C(=O)OC)[C@H]13 -4.4%, Cc1cc2c(c(=O)o1)[C@H]1O[C@](c3ccsc3)(Cc3c1ccc1ccccc31)O2 -11.5%, COC(=O)C1=C(C(=O)OC)[C@@H]2N(CC=C(C)C)c3ccccc3[C@@]23CCC(=O)N(CCc2ccccn2)C3=N1 -1.42%, COc1cc2c(cc1OC)[C@@]1(c3ccccc3)CCCC[C@H]1[C@@H]2NC(=O)C(F)(F)F -2.9%, Cc1ccc2[nH]c3nc(CCCn4ccnc4-c4ccccc4)nnc3c2c1 -6.45%, COc1ccc(O[C@H]2C=C[C@@H](c3ccccc3)O[C@H]2COC(=O)CCC(C)=NOC[C@@H](O)COCc2ccco2)cc1 -10.4%, CCCCC1=CC2=CC(=O)C(C)(O)C(=O)C2=CO1 (stereo not drawn) 16.3%, C[C@@H]1CC[C@H]2C(=O)N(Cc3cccc([N+](=O)[O-])c3)C[C@H](O)CN2[C@@H]1c1cccc(Br)c1 -8.3%, COCC1=C(C(=O)OC)C(c2ccccc2)N(C(C)=O)C(=O)N1 (stereo not drawn) 8.42%, COc1ccc2c(c1)C(=O)[C@@H](OC(=O)NCCc1ccc(OC)c(OC)c1)[C@H](c1ccc(OC)c(Br)c1)O2 9.77%, COc1ccc(N2C=C3C(=O)C(C)(OC(=O)C4CCCC4)C(=O)C=C3C=C2c2ccsc2)cc1 (stereo not drawn) -7.23%, CC(CCN1CCCc2nc(C)c(C)cc21)=NOC[C@@H](O)[C@H]1O[C@@H]2OC(C)(C)O[C@H]2[C@@H]1O -15.1%, C=CCOC(=O)N[C@H](c1ccc(-c2ccccc2)cc1)[C@H](C)C=CCC(=O)OC 5.68%, CCN1C(=O)N(S(=O)(=O)c2ccc(C)cc2)C(c2ccccc2)C(C(=O)OC)=C1C (stereo not drawn) 4.69%

Potency, inactive:
C[C@H](NC(=O)N1CCc2nc(-c3ccccc3)c3c(c2C1)CO[C@@H](C)C3)c1ccccc1, COc1ccc(-c2nc3c(c4c2C[C@H](c2ccccc2)OC4)CN(C(=O)C2CC2)CC3)c(C)c1, CC1(OC(=O)CCc2ccccc2)C(=O)C=C2C=C(c3ccc(C#N)cc3)N(CC3CC3)C=C2C1=O (stereo not drawn), C[C@H](NC(=O)N1CCc2nc(COc3ccccc3)c3c(c2C1)CO[C@@H](C)C3)c1ccccc1, COC(=O)CC1c2ccccc2C(Cc2ccc3c(c2)OCO3)=C(C)N1C(=O)OC (stereo not drawn)

From PubChem BioAssay (NCATS)
